Test [1] in a line: HPAF-II 24hr Apoptosis Induction qHTS against the NCATS CANVASS Library (AID 1347356). Note: 0% is about no effect. In outline:
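Caspase-Glo 3/7 luminescence, read after 15 min room-temperature development, measures apoptosis in HPAF-II cells treated 24 h at 37 degrees C with an 11-point concentration series; 500 cells/well; doxorubicin control.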
On the technique in general: qHTS replaces the single test concentration by a dilution series.

Test [2] is described as follows: HEK293 18hr Apoptosis Induction qHTS against the NCATS CANVASS Library (AID 1347357). Note: 0% is about no effect. In outline: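 Natural products applied to HEK293 for 18 hr; Caspase-Glo 3/7 readout.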
Test [3] is described as follows: HPAF-II 18hr Apoptosis Induction qHTS against the NCATS CANVASS Library (AID 1347360). Note: 0% is about no effect. Summed up:
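Luminescent DEVD-substrate signal, proportional to caspase activity, is measured in HPAF-II cells after 18-hour treatment across a concentration series; doxorubicin serves as control.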

The nature of test [4]: HEK293 12hr Apoptosis Induction qHTS against the NCATS CANVASS Library (AID 1347361). Note: 0% is about no effect. In outline:
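Luminescent caspase-3/7 signal, proportional to enzyme activity, was recorded from HEK293 cultures in DMEM + 10% FBS treated for 12 hours with titrated natural products (11 points). Doxorubicin (0.1nM - 4uM) served as control.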

Test [5] concerns NAD(P)H diaphorase (Clostridium kluyveri). Description: Diaphorse counterscreen qHTS: Assay Interference Panel against the NCATS CANVASS Library (AID 1347362). Note: 0% is about no effect. Summed up: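 Counterscreen for coupling-enzyme interference: resorufin fluorescence from resazurin/NADH turnover, read after 5 min at room temperature. Compounds were tested over an 11-point series after 15 min dark preincubation with diaphorase in PBS-Tween.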
A general note: A counterscreen serves to expose hits that act by an unwanted route or on another target.

Test [6] deals with Nuclear receptor subfamily 1 group I member 3 (Homo sapiens) (UniProt Q14994). Briefly: qHTS for Constitutive Androstane Receptor (CAR) Antagonist screened against the NCATS CANVASS Library (AID 1347372). Note: potency is the fitted concentration of half-maximal effect. In outline:
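Antagonist mode: compound added alongside 50 nM CITCO to HepG2-hCAR-CYP2B6 reporter cells, 24hr at 37C. Viability by CellTiter-Fluor fluorescence, then CAR-driven luciferase by ONE-Glo luminescence.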

Test [7] shares this target. Briefly: qHTS for Constitutive Androstane Receptor (CAR) Agonist screened against the NCATS CANVASS Library (AID 1347373).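 Note: every well also contained 1.5 µM PK11195 alongside the test compound; 0% is about no effect.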 In outline: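 Agonist mode with 1.5uM PK11195 present: compounds for 24hr on HepG2-hCAR-CYP2B6 cells. CellTiter-Fluor fluorescence (ex 405, em 540 nm) gives viability; ONE-Glo luminescence reports CAR activation.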
The nature of test [8]: 10-beta competent E. coli microbial cell viability qHTS against the NCATS CANVASS Library (AID 1347376). Note: 0% is about no effect. In outline:
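Read-out: BacTiter-Glo ATP luminescence, taken 20 min after reagent addition. Beforehand, 10-beta competent E. coli at 0.2 OD had been incubated overnight at 37C with compounds at 11 concentrations.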

Test [9] is described as follows: DH5-alpha competent E. coli microbial cell viability qHTS against the NCATS CANVASS Library (AID 1347377). The conditions noted are these: outcome: dose series up to 46.1 µM unless noted. In outline:
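Bacterial viability as ATP-dependent luminescence (BacTiter-Glo), read after overnight 37 °C exposure of DH5-alpha competent E. coli to compounds in 11-point titration.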

Test [10] can be described thus: qHTS for Inflammasome Signaling Inhibitors: IL-1-beta AlphaLISA screen against the NCATS CANVASS Library (AID 1347379).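 Note: human THP-1 cells primed with LPS then triggered with ATP.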 In outline:
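Secreted IL-1B from human THP-1 cells quantified by AlphaLISA 16 hr after compound addition (final up to 57.5 uM). A 1 hr compound pretreatment preceded inflammasome activation with 250 ng/mL LPS plus 1.25 mM ATP (final).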

A short description of test [11]: Cytotoxicity qHTS for assessment of Hepg2 cells membrane integrity screened against the NCATS CANVASS Library (AID 1347387). Summed up: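 Membrane damage quantified as fluorescent LDH-release signal (ex 560, em 590 nm) in HepG2 cells treated 5 hr at 37C. qHTS format, 11 concentrations spanning 0.59 nM - 46 uM final, cells plated at 2000 per well the night before.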

Test [12] can be described thus: qHTS for Activators of p53 Stress Response Pathway screened against the NCATS CANVASS Library (AID 1347388). Note: 0% is about no effect. In outline:
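Beta-lactamase reporter driven by p53 response elements in HCT-116 cells, read as the 460 nm/530 nm emission ratio after CCF4 loading, following 16 h of exposure to an 11-point series. Cell viability was measured in the same wells by CellTiter-Glo luminescence.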

Test [13] in a line: Redox Reaction Profiling qHTS: Assay Interference Panel against the NCATS CANVASS Library (AID 1347401).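 Note: 100% = activation by 2 µM chloranil control.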 Summed up:
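Redox-cycling liability assessed as DTT-driven conversion of resazurin (5 uM, with 200 uM DTT, HEPES pH 7.3) to fluorescent resorufin. Fluorescence at 525/598 nm measured initially and after 15 min dark incubation.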

Test [14] in a line: qHTS to identify inhibitors of the type 1 interferon - major histocompatibility complex class I in skeletal muscle: primary screen against the NCATS Mechanism Interrogation Plate v5.0 (MIPE) Libary (AID 1347411).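 For activity change, negative = inhibition: plate controls were vehicle for no effect and reference inhibitor for full effect.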 Note: nearly all actives have a fitted effect of over 65% in size. Note: potency is the fitted concentration of half-maximal effect. In outline: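 Luminescence from CRISPR HiBit-tagged endogenous HLA-B in human myoblasts reported MHC class I level after 24 h of IFN-beta (4 ng/ml) plus compound. Compounds ran as 11-point 1:3 series, top 46 uM final.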

Test [15] in a line: Primary qHTS for inhibitors of nuclear receptor binding SET domain protein 2 (NSD2) in an isogenic RCH-ACV NSD2 p.E1099K mutant (9B) (AID 1645876). Note: nearly all actives have a fitted effect of over 70% in size. Note: potency is the fitted concentration of half-maximal effect.
The nature of test [16]: Primary qHTS for inhibitors of nuclear receptor binding SET domain protein 2 (NSD2) in an RCH-ACV wild type WT cells (2C) (AID 1645877). Note: nearly all actives have a fitted effect of over 70% in size. Note: potency is the fitted concentration of half-maximal effect.
Test [17] can be described thus: qHTS drug screen for cell cycle checkpoint inhibitors in PARPi-resistant BRCA-mutant ovarian cancer cell lines. (AID 1963452; calls by dose curve). The conditions noted are these: PEO1/OlaR viability, CellTiter-Glo luminescence, 96 h, stronger effect = lower value. In outline:
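PEO1, PEO4 and PEO1/OlaR ovarian cancer cells, 600 per well, exposed 96 h at 37C to a dilution series. Viability read by CellTiter-Glo luminescence, normalized to DMSO and empty wells; activity summarized as Z-AUC.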

The target in test [18] is Glutathione peroxidase 1 (Homo sapiens) (UniProt P07203). Briefly: Primary qHTS Assay for Inhibitors of Recombinant Selenoprotein Glutathione Peroxidase 1 (GPX1) (AID 1845191). Note: nearly all actives have a fitted effect of over 65% in size. Summed up:
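NADPH consumption tracked by fluorescence at 340/450 nm between t=0 and t=15 min, room temperature. Final mix: 10 nM GPX1, 100 nM glutathione reductase, 1 mM GSH, 0.5 mM NADPH, 0.5 mM cumene hydroperoxide, 0.01% BSA; 30 min compound–enzyme preincubation.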

The target of test [19] is Phospholipid hydroperoxide glutathione peroxidase GPX4 (Homo sapiens) (UniProt P36969). Briefly: Primary qHTS Assay for Inhibitors of Recombinant Selenoprotein Glutathione Peroxidase 4 (GPX4) (AID 1845192). For activity change, negative = inhibition: % is set by controls: 0 for no effect and ±100 for the full control effect. Note: nearly all actives have a fitted effect of over 65% in size. Note: potency is the fitted concentration of half-maximal effect. To be noted: outcome: dose series up to 50 µM unless noted. In outline:
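NADPH consumption followed by fluorescence at 340/450 nm, t=0 and after 15 min at room temperature. Reaction started with cumene hydroperoxide (0.5 mM final) after 30 min compound–GPX4 preincubation; final 200 nM GPX4, 100 nM GR, 1 mM GSH, 0.5 mM NADPH.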

Test [20] in a line: qHTS assay to identify inhibitors of the type 1 interferon - major histocompatibility complex class I in skeletal muscle: Counter screen cell viability and HiBit confirmation (AID 1347412). For activity change, negative = inhibition: % is set by controls: 0 for no effect and ±100 for the full control effect. For all read-outs here: nearly all actives have a fitted effect of over 60% in size. Note: potency is the fitted concentration of half-maximal effect. The conditions noted are these: iHSKM muscle cells + IFN-b, HiBiT or CellTiter-Glo, 24 h; for activity change, negative = inhibition: at 45.9 µM (top of the series). In outline: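 Human myoblast knock-in line, 4.0 ng/ml IFN-beta stimulation, 24 h compound treatment. Endpoints: HiBiT lytic luminescence (HLA-B level) and CellTiter Glo (ATP). Dosing 12 concentrations, 3-fold steps, 46 uM highest final.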

[21] abbreviates: measured here: PEO1 parental Z-AUC.

These results are taken from PubChem BioAssay (NCATS).

Each structure is given as a SMILES string. Several values for one entry are separate records, joined by “and”; a condition that tells them apart may be missing. Equal values may be shown once. Records with an inconclusive call do not appear. Activity calls are given as the source filed them. Unless noted, calls come from the whole dose curve; as a rule, active = well fitted curve in the direction sought with a large enough effect; inconclusive = small, poorly fitted or top-dose-only effect, or another doubt; inactive = no such curve, though single readings can be large; an effect the other way counts as inactive or inconclusive.

Sequence of Glutathione peroxidase 1 (Homo sapiens) (P07203 whole entry, looked up): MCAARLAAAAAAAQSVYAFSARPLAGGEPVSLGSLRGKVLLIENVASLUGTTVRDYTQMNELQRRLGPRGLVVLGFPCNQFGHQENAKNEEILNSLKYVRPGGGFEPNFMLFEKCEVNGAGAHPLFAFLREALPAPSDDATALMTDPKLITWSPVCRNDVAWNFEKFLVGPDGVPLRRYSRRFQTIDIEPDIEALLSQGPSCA
Sequence of Phospholipid hydroperoxide glutathione peroxidase GPX4 (Homo sapiens) (P36969 whole entry, looked up): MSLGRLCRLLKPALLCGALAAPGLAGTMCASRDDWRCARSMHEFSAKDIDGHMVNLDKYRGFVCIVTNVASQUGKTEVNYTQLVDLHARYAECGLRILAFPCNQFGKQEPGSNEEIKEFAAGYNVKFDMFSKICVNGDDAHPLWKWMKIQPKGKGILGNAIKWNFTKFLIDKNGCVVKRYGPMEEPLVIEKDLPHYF
Sequence of Nuclear receptor subfamily 1 group I member 3 (Homo sapiens) (Q14994 whole entry, looked up): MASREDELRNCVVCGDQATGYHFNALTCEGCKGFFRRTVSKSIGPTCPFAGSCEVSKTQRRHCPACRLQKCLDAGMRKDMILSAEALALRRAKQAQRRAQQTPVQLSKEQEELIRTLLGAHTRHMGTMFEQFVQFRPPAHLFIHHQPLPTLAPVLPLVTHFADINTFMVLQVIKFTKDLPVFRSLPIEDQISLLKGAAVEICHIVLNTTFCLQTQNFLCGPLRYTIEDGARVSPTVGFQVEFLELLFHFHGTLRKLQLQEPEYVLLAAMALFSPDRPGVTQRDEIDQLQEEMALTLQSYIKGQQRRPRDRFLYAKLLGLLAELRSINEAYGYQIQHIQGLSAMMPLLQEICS

As for `O[C@H]1C=C2[C@H]3CN(Cc4cc5c(cc43)OCO5)[C@H]2C[C@@H]1O`, the call in test [1], in test [4], in test [8], in test [9] and in test [11] was inactive. For the same compound, the Potency result in test [2], in test [3], in [5], in test [7], in test [10] and in test [12] was “inactive” throughout. Besides, the Potency result in test [13] is “inactive”. The Potency in [6] is 13.2 µM (active).
Take `CN(CCOc1ccc(C[C@H](Nc2ccccc2C(=O)c2ccccc2)C(=O)O)cc1)c1ccccn1`: the Potency entry in test [14], in test [15] and in test [16] was “inactive” throughout. Moreover, the Z-AUC in test [17] was 0.115 (inactive) and 0.904 (inactive); in test [17] (setting [21]) it was 0.442 and 0.488; in [17] (measured here: PEO4 Z-AUC), 0.445 and 0.87.
In the case of `NS(=O)(=O)c1ccc(Cc2c(-c3cccc(-c4ccccc4)c3)nn(-c3nc(C(=O)O)cs3)c2CC2CC2)cc1`, the Potency entry in test [14] and in [18] was “inactive” in each case. The Potency is 5.25 µM (active) in test [16] and 6.4 µM (active) in [19]. Further, the results for the Z-AUC in [17], in test [17] (setting [21]) and in [17] (measured here: PEO4 Z-AUC) were -1.08 (inactive), -0.77 and -1.44, respectively.
For the compound `C[C@@H]1C[C@H](N)C[C@H](c2ccncc2NC(=O)c2ccc(F)c(-c3c(F)cccc3F)n2)C1`, the Potency in test [14] was 26.2 µM (active); in test [15] it was 14.8 µM (active); in test [16], 11.8 µM (active). In [19], the Potency entry was “inactive”. Besides, the Z-AUC was -0.973 (inactive) in [17], -0.644 in test [17] (setting [21]) and -0.817 in [17] (measured here: PEO4 Z-AUC). The results for the activity change, negative = inhibition in [20] (HiBiT) and in test [20] (Viability) were -24.5% (inactive) and -19.6% (inactive), respectively.
Consider `Cc1cc(-n2c(=O)ccc3cnc4[nH]ccc4c32)ccc1F`, for which the values for the Potency in test [14], in test [15] and in test [20] (HiBiT) were 4.15 µM (active), 18.6 µM (active) and 3.52 µM (active), respectively. Further, the Potency result in [18] and in [19] was “inactive” throughout. Moreover, the Z-AUC in test [17] is -0.465 (inactive); in [17] (setting [21]) it was 0.0709; in test [17] (measured here: PEO4 Z-AUC), 0.281. Moreover, in test [20] (Viability), the activity change, negative = inhibition was 5.99% (inactive).
For `COc1nc(OCc2cccc(-c3ccccc3)c2C)ccc1CNCCNC(C)=O`, the Potency in test [14] was 16.5 µM (active); in test [15], 7.42 µM (active); in test [16], 7.42 µM (active). The Potency entry in test [18] is “inactive”. The Z-AUC in [17] was -0.638 (inactive); in test [17] (setting [21]), -0.646; in test [17] (measured here: PEO4 Z-AUC) it was -0.574. The activity change, negative = inhibition in test [20] (HiBiT) was -16.7% (inactive).
Take `CC(=O)Nc1cc(Oc2ccc3c(nc(Nc4ccc(F)cc4F)n3C)c2C)ccn1`: the Potency was 0.262 µM (active) in test [14], 11.8 µM (active) in test [15], 2.63 µM (active) in test [16] and 1.11 µM (active) in test [20] (HiBiT). Moreover, the Potency entry in [18] and in [19] was “inactive” in each case. The Z-AUC in test [17] is -0.216 (inactive); in test [17] (setting [21]) it was -0.646; in test [17] (measured here: PEO4 Z-AUC) it was -1.5.
As to `CN(C)C[C@@H]1CCn2cc(c3ccccc32)C2=C(C(=O)NC2=O)c2cn(c3ccccc23)CCO1`, the Potency in test [14] was 4.66 µM (active); in test [15] it was 7.42 µM (active); in test [16] it was 6.61 µM (active); in test [20] (HiBiT) it was 27.9 µM (active). Besides, the Potency result in test [18] was “inactive”. Further, the Z-AUC is 0.756 (inactive) in [17], 0.389 in [17] (setting [21]) and 0.797 in test [17] (measured here: PEO4 Z-AUC).
For `COc1ccc(N2C(=O)N(c3c(C)cccc3Cl)Cc3cnc(Nc4ccc(C5CCN(C)CC5)cc4OC)nc32)nc1`, the Potency was 14.7 µM (active) in [14], 3.32 µM (active) in test [15], 3.72 µM (active) in test [16] and 14 µM (active) in [20] (HiBiT). The Potency result in [18] and in [19] was “inactive” each time. For the same compound, the Z-AUC was -1.61 (inactive) in [17], -1.1 in test [17] (setting [21]) and -0.332 in test [17] (measured here: PEO4 Z-AUC).
